# Compound activity from PubChem BioAssay.
# Only some compounds are listed: those with a hit (about 3.9% of all), similar ones and a draw of the others.
# TROY NFkB inh: blocks TROY-dependent signaling in reporter cells; Q293 LMP1-TROYcd NF-kB luciferase reporter, 4 h; inhibition, % at 10 µM; 360,000 tested, 0.98% active; AID 1347056;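 active = compounds whose plate-normalised and pattern-corrected inhibition of the luciferase reporter signal at the single screening dose is 50% or more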
# aSyn 5UTR inh: 5' untranslated region of α-synuclein, MLPCN primary screen | alpha-synuclein 5'UTR reporter, inhibitor activity | inhibition, % (tested at 7.5 µM) | 300,000 tested, 0.82% active; in the data active = inhibition above about 60%;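 also: H4 neuroglioblastoma cells stably carrying SNCA 5'UTR luciferase fusion; 0% = DMSO wells and 100% = positive control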
# C8 TRAIL sens: sensitizes caspase-8 expressing cells to TRAIL; NB7+C8 cells + TRAIL, ATPlite viability luminescence; 360,000 tested, 1% active; inhibition (viability loss, TRAIL sensitization), % at 10 µM;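 active = compounds causing at least 50% loss of cell viability in the single-dose screen, relative to plate controls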
# HSP90 refold inh: HSP90 refolding inhibition in rabbit reticulocyte lysate; luciferase refolding luminescence, 3 h; inhibition, % at 5.6 µM; 290,000 tested, 0.91% active;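 active = inhibition above the screen-wide mean plus 3 SD, computed separately per campaign, cut at about 16% in these data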;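 also: 0% = DMSO wells and 100% = 60 µM geldanamycin wells; inhibitors lower the luminescence because luciferase stays unfolded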
# HIF-2a inh: blocks HIF-2a reporter activity; 786-0 RCC cells HIF-2a reporter, luciferase luminescence, overnight; inhibition, % at 18.8 µM; 360,000 tested, 0.72% active; AID 624352;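 active = inhibition of the luminescence signal of 40% or more relative to plate controls, in a single-dose primary screen at 18.75 µM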
# TWEAK Fn14 block: TWEAK-Fn14 signaling inhibition; AID 1159606; inhibition, % at 10 µM; TWEAK-stimulated Fn14 reporter cells, luciferase luminescence, 8 h; 360,000 tested, 2% active; in the data active = inhibition above about 50%
# * marks the source's active call; other numbers are inactive results; · = no result shown.
SMILES,TROY NFkB inh,aSyn 5UTR inh,C8 TRAIL sens,HSP90 refold inh,HIF-2a inh,TWEAK Fn14 block
C=CCNC(=O)/C(C#N)=C/c1c(C)nn(-c2ccc(Cl)cc2)c1Cl,0,-57,11,1,18,51*
CCOC(=O)C1=CCN(S(=O)(=O)c2ccc(C)cc2)C1c1ccc(CC)cc1 (configuration not stated),-4,·,0,·,-15,-2
CCSCc1nnc(SCC(=O)c2ccc(OC)cc2)n1C,·,-19,-11,-3,-4,84*
CCc1ccc(OCCCC(=O)Nc2ccc(S(=O)(=O)Nc3cc(C)nc(C)n3)cc2)cc1,18,-1,-15,-1,15,55*
C/C(=N/NC(=O)c1cc(C(C)C)[nH]n1)c1cccs1,-35,-4,25,6,-33,52*
CC(=O)c1cccc(S(=O)(=O)NCCC(=O)NC2CCCCCC2)c1,12,·,-13,·,3,19
O=C(Nc1nc2ccccc2[nH]1)c1cc2ccccc2o1,6,-1,66*,6,-165,26
C[C@@H](C(=O)Nc1nc2ccc(F)cc2s1)N1C(=O)C2CC=CCC2C1=O (some centres not stated),-13,-59,-2,2,-78,-14
O=C1NC[C@@H](CCCCN2C[C@H](Cc3ccc(O)cc3)N(CCC3CCCCC3)C(=O)C2=O)N(Cc2ccccc2)C1=O,-8,·,13,·,-5,11
O=S1(=O)CC(N2CCN(c3ccccn3)CC2)CN1Cc1ccccc1 (configuration not stated),-5,·,5,·,7,9
C=CC[C@@H](CC(=O)N(CCO)Cc1ccccc1)C(=O)N[C@H](COC(=O)[C@@H](CC=C)Cc1ccc(F)cc1)Cc1c[nH]c2ccccc12,36,·,23,·,-15,51*
CCC(COC)Oc1cc(NCc2ccccc2)c2ncn(C(C)C)c2c1 (configuration not stated),30,·,58*,·,12,33
Cc1ccc2[nH]c3c(N4CCc5ccccc5C4)ncnc3c2c1,32,-3,32,-1,-93,63*
COc1ccccc1NC(=O)C1=C(C)NC(SCC(=O)c2ccccc2)=C(C#N)C1c1ccco1 (configuration not stated),33,-33,9,1,-39,56*
CC(=O)N1CCN(CC(=O)O)CC1,·,2,·,-2,·,·
C[C@]12CC[C@@H]3c4ccc(OC(=O)c5ccccc5)cc4CC[C@H]3[C@@H]1CC[C@@H]2O,41,-12,15,5,-18,-20
COc1cc(C=C2CCCC(=Cc3ccc(OCC4CO4)c(OC)c3)C2=O)ccc1OCC1CO1 (configuration not stated),-4,·,16,·,13,73*
COc1ccc(-c2csc(NC(C)c3nc4cc(Cl)c(Cl)cc4n3CCCO)n2)cc1 (configuration not stated),55*,12,22,·,-67,48
O=C1c2ccccc2C(Nc2ccc3c(c2)OCCO3)N1Cc1ccc2c(c1)OCO2 (configuration not stated),63*,-72,-10,9,16,74*
S=c1sc2c(N3CCN(Cc4ccccc4)CC3)ncnc2n1-c1ccccc1,56*,-22,21,6,9,58*
COc1ccc(/C=C/C(=O)Nc2ccc(C)c(S(=O)(=O)N3CCOCC3)c2)cc1,23,·,11,·,-29,30
Cc1nnc(SCC(=O)Nc2ccc([N+](=O)[O-])cc2)n1C,2,-12,-7,-2,16,-23
COc1ccccc1-c1cc2nc(-c3ccccc3)cc(N3CCN(C(=O)c4ccco4)CC3)n2n1,70*,·,75*,·,-23,98*
COc1ccc(/C=C2/CSC/C(=C/c3ccc(OC)c(OC)c3)C2=O)cc1OC,15,·,-9,·,92*,92*
Cc1ccc(-c2nnc(SCC(=O)N/N=C/c3ccccc3C(=O)O)n2-c2ccc(C)cc2)cc1,0,0,-7,-2,7,92*
SMILES,TROY NFkB inh,aSyn 5UTR inh,C8 TRAIL sens,HSP90 refold inh,HIF-2a inh,TWEAK Fn14 block
CCCc1cc(=O)oc2cc(C)cc(OCC(=O)N3C[C@H]4C[C@@H](C3)c3cccc(=O)n3C4)c12,6,·,-3,·,2,7
c1ccc(-c2ccc(-c3cn4c(n3)CCC4)cc2)cc1,30,20,72*,8,-158,55*
O=c1[nH]c(Sc2ccc([N+](=O)[O-])cc2[N+](=O)[O-])nc2ccccc12,-43,-31,-2,·,-91,-1
COc1ccccc1NC(=O)c1cnc(Nc2ccccc2OC)c2ccccc12,-3,101*,14,10,-16,6
CS(=O)(=O)c1nc([N+](=O)[O-])nn1CCCc1ccccc1,22,-6,-5,·,18,87*
COc1ccc(-c2c(C)nn(-c3ccccc3)c2N)cc1,-55,-110,14,1,-168,4
CCCCCCCCN1C(=O)[C@H](CC(=O)N2CCCCC2)C[C@@]2(C(=O)OC)CC(C)(C)CC=C12,·,·,9,·,-1,·
CCCCn1nnnc1C(c1ccccc1)N1CCN(c2ccc(C)cc2)CC1 (configuration not stated),5,·,0,·,5,-8
CCCCOc1ccc(-c2cn3ccccc3n2)cc1[N+](=O)[O-],-75,-129,48,0,-274,-69
Cc1ccc(NC(=O)CCS(=O)(=O)c2ccc3nc(C)sc3c2)c(C)c1,5,·,11,·,5,-10
Cc1ccc(C(=O)Nc2cnc3ccccn3c2=O)cc1,-31,-120,9,4,-185,27
COc1ccccc1N1CCN(C(=O)c2ccc3ncsc3c2)CC1,-5,·,5,·,-20,-7
NC(=S)NCc1cccnc1,0,7,-3,5,-1,-9
COc1ccc([C@H]2CC(=O)C=C(c3ccc4[nH]ccc4c3)C2)cc1OC,53*,·,0,·,-85,-23
COc1cccc(Nc2nc(-c3ccc4c(c3)OCCO4)cs2)c1,43,-227,23,4,-251,33
O=S(=O)(Nc1ccc(-c2ccc3nncn3n2)cc1)c1cc(F)ccc1F,-17,30,1,·,11,-25
C=CCNc1ncnc2c1ncn2C1OC(CO)C(O)C1O (configuration not stated),16,36,57*,-2,12,-31
C=C[C@@H]1c2cc(C)ccc2N(S(=O)(=O)c2ccc(C)cc2)[C@H](c2ccccc2)C1(C#N)S(=O)(=O)c1ccccc1 (some centres not stated),3,·,-1,·,-1,-10
O=C(Nc1ccc2c(c1)OCCO2)C1c2ccccc2OCC(=O)N1CCc1c[nH]c2ccccc12 (configuration not stated),4,·,-7,·,-21,-3
CN(C)c1cccc(CNC(=O)c2ccc3nc([C@@H]4O[C@H](CO)[C@H](O)[C@H](O)[C@H]4O)[nH]c3c2)c1,2,·,-16,·,-7,15
